# Laboratory results as given in PubChem BioAssay (NCATS).
# Several values for one entry are separate records, joined by “and”; a condition that tells them apart may be missing. Equal entries are not always repeated. Records with an inconclusive call do not appear. A call without a number means that no potency is given here. Activity calls are given as the source filed them. Unless noted, the call rests on the fitted dose curve.
# Experiments:
# [1] = molecular target: Bile acid receptor (Homo sapiens) (UniProt Q96RI1); test: qHTS assay for small molecule agonists of farnesoid X receptor signaling (AID 588527); conditions: HEK293T FXR-UAS-bla, beta-lactamase ratio, 16 h; stronger effect = higher value
# Bile acid receptor (Homo sapiens), sequence (Q96RI1 whole entry, looked up): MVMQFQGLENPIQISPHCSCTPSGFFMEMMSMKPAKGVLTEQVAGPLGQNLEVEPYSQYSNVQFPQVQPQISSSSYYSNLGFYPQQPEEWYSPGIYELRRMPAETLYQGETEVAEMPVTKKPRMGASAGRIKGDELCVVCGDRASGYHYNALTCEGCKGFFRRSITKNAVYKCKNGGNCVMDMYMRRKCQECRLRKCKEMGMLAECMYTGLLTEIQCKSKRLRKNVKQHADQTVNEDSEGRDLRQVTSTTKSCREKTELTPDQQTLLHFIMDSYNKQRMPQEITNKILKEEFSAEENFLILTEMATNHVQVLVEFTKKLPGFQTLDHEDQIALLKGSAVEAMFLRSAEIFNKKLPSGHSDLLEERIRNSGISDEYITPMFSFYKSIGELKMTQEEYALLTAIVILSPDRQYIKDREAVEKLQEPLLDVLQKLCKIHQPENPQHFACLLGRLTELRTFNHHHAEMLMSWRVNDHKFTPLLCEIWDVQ
# Summary of the method: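 Read-out: beta-lactamase reporter fluorescence with CCF4 substrate in GeneBLAzer FXR-UAS-bla HEK293T cells, after 16 h compound exposure at 37 C. Response scaled between DMSO basal (0%) and chenodeoxycholic acid at 100 uM (100%).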
# [2] = molecular target: Glucocorticoid receptor (Homo sapiens) (UniProt P04150); test: qHTS assay for small molecule agonists of glucocorticoid receptor signaling (AID 588532; active means well fitted curve in the direction sought with a large enough effect in the signal ratio, with a control signal flat; the % refers to the signal ratio); conditions: HeLa MMTV-bla, beta-lactamase ratio, agonist, 18 h; stronger effect = higher value; percent of dexamethasone control, DMSO zero
# Glucocorticoid receptor (Homo sapiens), sequence (P04150 whole entry, looked up): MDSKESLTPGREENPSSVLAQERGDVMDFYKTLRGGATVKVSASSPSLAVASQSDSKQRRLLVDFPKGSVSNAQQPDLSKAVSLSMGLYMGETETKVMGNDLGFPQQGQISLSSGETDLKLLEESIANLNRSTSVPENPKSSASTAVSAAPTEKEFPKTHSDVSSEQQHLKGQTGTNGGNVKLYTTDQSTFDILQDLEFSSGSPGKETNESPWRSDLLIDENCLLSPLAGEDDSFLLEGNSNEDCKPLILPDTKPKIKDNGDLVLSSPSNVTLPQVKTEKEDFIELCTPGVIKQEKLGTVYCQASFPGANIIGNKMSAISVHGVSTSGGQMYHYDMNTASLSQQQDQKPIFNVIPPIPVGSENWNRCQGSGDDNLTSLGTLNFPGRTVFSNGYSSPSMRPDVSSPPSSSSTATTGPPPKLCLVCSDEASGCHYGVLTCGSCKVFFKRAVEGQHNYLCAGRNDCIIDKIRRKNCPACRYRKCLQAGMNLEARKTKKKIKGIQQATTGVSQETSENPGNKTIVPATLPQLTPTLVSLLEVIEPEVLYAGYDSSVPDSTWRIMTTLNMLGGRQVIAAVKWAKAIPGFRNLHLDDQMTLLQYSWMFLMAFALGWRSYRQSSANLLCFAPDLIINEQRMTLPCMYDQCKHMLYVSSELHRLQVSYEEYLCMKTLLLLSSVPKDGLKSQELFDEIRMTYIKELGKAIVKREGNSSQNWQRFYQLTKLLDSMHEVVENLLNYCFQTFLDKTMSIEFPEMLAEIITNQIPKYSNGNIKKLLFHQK
# Summary of the method: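 Quantitative HTS using CellSensor MMTV-bla HeLa cells in charcoal/dextran-treated serum; compounds tested up to 92 uM. After 18 h at 37 C, CCF4 dye reported reporter induction.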
# [3] = molecular target: Peroxisome proliferator-activated receptor gamma (Homo sapiens) (UniProt P37231); test: qHTS assay for small molecule antagonists of peroxisome proliferator-activated receptor gamma signaling (AID 588537; active means well fitted inhibition curve with a large enough effect in the signal ratio, with a control signal flat, not every such curve was filed as active; the % refers to the signal ratio;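 further: reporter cells co-stimulated with 50 nM rosiglitazone agonist during compound treatment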); conditions: HEK293 PPARg-UAS-bla, beta-lactamase ratio, antagonist mode; series mostly up to 76.8 µM
# Peroxisome proliferator-activated receptor gamma (Homo sapiens), sequence (P37231 whole entry, looked up): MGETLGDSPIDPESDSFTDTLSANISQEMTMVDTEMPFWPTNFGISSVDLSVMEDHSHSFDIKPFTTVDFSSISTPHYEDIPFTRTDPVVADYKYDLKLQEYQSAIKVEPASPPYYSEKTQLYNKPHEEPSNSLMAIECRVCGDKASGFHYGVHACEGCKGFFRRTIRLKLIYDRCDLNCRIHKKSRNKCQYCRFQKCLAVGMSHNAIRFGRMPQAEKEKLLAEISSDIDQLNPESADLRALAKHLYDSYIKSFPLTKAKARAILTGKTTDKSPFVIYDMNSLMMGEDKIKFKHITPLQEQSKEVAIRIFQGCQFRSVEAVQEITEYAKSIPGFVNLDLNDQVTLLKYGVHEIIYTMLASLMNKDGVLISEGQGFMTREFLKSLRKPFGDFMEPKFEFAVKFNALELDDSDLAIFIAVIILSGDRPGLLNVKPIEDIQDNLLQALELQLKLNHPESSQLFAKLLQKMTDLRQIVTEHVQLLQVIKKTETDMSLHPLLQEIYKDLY
# Summary of the method: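 Cell-based beta-lactamase assay; GW9662 served as the antagonist control. Stimulation used rosiglitazone, final 50 nM, 16 h, 37 C.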
# [4] = molecular target: Bile acid receptor (Homo sapiens) (UniProt Q96RI1); test: qHTS assay for small molecule antagonists of farnesoid X receptor signaling (AID 588526); conditions: HEK293T FXR-UAS-bla, beta-lactamase ratio, antagonist mode; series mostly up to 76.7 µM; further: potency means the concentration at half of the fitted maximal effect
# Summary of the method: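 Beta-lactamase reporter antagonist mode: HEK293T FXR-UAS-bla cells, titrated compound, CDCA stimulation, 16 h 37 C, CCF4 dye 2 h RT. Data normalized to CDCA 50 uM and DMSO; Hill-fit IC50.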
# [5] = molecular target: Glucocorticoid receptor (Homo sapiens) (UniProt P04150); test: qHTS assay for small molecule antagonists of glucocorticoid receptor signaling (AID 588533; active means well fitted inhibition curve with a large enough effect in the signal ratio, with a control signal flat, not every such curve was filed as active; the % refers to the signal ratio;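 further: cells stimulated with 2 nM dexamethasone as agonist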; further: potency means the concentration at half of the fitted maximal effect); conditions: HeLa MMTV-bla, GRE beta-lactamase ratio, antagonist mode, 18 h; series mostly up to 76.8 µM
# Summary of the method: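 Antagonist-mode qHTS: compound titrations added to GRE-bla HeLa cells, then dexamethasone 2 nM final; 18 h, 37 C. CCF4 FRET fluorescence normalized to dexamethasone and DMSO; IC50 from Hill fit.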
# [6] = molecular target: Peroxisome proliferator-activated receptor delta (Homo sapiens) (UniProt Q03181); test: qHTS assay for small molecule agonists of peroxisome proliferator-activated receptor delta signaling (AID 588534); conditions: HEK293T PPARdelta-UAS-bla, beta-lactamase ratio, 18 h; series mostly up to 76.7 µM
# Peroxisome proliferator-activated receptor delta (Homo sapiens), sequence (Q03181 whole entry, looked up): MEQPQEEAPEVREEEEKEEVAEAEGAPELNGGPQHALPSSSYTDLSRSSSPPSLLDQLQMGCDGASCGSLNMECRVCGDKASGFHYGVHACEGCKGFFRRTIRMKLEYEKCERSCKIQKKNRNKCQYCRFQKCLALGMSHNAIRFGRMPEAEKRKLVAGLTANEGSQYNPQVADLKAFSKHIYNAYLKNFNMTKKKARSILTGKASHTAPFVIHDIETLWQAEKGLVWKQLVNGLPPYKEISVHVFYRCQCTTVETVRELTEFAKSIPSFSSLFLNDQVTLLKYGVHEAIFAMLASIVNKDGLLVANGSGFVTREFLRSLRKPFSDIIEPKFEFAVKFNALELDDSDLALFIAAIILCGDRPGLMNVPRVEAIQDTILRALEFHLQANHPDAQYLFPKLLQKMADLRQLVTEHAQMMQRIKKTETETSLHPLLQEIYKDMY
# Summary of the method: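 EC50 and efficacy values derive from Hill fits of a concentration series in a beta-lactamase reporter cell assay. Exposure is 18 hrs at 37 C, with CCF4 fluorescence as the readout.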
# [7] = qHTS assay for small molecule antagonists of peroxisome proliferator-activated receptor delta signaling (AID 588535; active means well fitted inhibition curve with a large enough effect in the signal ratio, with a control signal flat, not every such curve was filed as active; the % refers to the signal ratio;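 on max response: cells co-treated with a PPAR-delta agonist as stimulator during compound exposure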); conditions: HEK293T PPARd-UAS-bla, beta-lactamase FRET ratio, 18 h; 460 nm channel
# Summary of the method: (§1)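 Antagonist-mode qHTS using GeneBLAzer PPAR-delta-UAS-bla HEK293T cells; compound exposure 18 hrs at 37 C over a titration. Ratiometric CCF4 fluorescence at 460/530 nm; concentration-response points fitted to the Hill equation.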
# [8] = molecular target: Peroxisome proliferator-activated receptor delta (Homo sapiens) (UniProt Q03181); test: as above; conditions: HEK293T PPARd-UAS-bla, beta-lactamase FRET ratio, 18 h; series mostly up to 76.7 µM
# Summary of the method: as §1
# [9] = molecular target: Peroxisome proliferator-activated receptor gamma (Homo sapiens) (UniProt P37231); test: qHTS assay for small molecule agonists of peroxisome proliferator-activated receptor gamma signaling (AID 588536; active means well fitted curve in the direction sought with a large enough effect in the signal ratio, with a control signal flat, not every such curve was filed as active; the % refers to the signal ratio); conditions: HEK293 PPARg-UAS-bla, beta-lactamase ratio, 16 h, percent of rosiglitazone response, DMSO as zero; series mostly up to 76.7 µM
# Summary of the method: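 Beta-lactamase reporter read-out: CCF4 fluorescence (ex 405, em 460/530 nm) after 2 h at RT. HEK293 GeneBLAzer cells were treated for 16 h at 37 C. Hill fits gave EC50 and efficacy versus 2 uM rosiglitazone (100%) and DMSO (0%).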
# [10] = molecular target: Androgen receptor (Homo sapiens) (UniProt P10275); test: qHTS assay for small molecule antagonists of androgen receptor signaling (AID 588516; active means well fitted curve in the direction sought with a large enough effect in the signal ratio, with a control signal flat, not every such curve was filed as active; the % refers to the signal ratio); conditions: AR-UAS-bla HEK293, beta-lactamase ratio, antagonist mode, 16 h; series mostly up to 76.8 µM
# Androgen receptor (Homo sapiens), sequence (P10275 whole entry, looked up): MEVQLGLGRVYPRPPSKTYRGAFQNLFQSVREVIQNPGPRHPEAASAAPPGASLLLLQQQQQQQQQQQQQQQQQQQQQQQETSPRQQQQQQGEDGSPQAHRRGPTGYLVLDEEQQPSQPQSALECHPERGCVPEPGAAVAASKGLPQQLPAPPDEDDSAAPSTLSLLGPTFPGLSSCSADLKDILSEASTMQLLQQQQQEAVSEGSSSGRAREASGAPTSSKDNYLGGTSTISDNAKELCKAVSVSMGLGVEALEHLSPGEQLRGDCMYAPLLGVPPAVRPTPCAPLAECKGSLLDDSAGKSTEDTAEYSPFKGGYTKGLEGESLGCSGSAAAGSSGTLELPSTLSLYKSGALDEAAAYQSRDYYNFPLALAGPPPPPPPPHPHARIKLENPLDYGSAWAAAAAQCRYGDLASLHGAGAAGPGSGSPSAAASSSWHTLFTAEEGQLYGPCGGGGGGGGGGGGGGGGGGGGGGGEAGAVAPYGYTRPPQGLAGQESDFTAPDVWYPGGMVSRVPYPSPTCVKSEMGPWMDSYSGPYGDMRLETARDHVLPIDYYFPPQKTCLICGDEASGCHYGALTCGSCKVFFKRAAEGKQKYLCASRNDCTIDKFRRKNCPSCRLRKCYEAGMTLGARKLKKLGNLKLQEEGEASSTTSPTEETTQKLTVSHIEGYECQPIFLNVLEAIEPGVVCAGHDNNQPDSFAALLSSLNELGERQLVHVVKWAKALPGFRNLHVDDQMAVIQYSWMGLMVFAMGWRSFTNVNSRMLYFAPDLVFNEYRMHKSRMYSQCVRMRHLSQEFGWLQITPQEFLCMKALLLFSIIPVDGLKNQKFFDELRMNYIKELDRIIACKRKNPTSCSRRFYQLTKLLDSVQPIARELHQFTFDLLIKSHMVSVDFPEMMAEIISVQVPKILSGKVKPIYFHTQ
# Summary of the method: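 Antagonist-mode qHTS: inhibition of R1881 (10 nM)-driven beta-lactamase expression in GripTite HEK 293 cells is measured after 16 h; values are Hill-derived IC50s normalized between R1881 and DMSO wells.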
structure (smiles),measurement,setting,value
O=C1c2ccccc2C(=O)C1C(=O)C(c1ccccc1)c1ccccc1,activation,[1],-2.98% (inactive)
same,activation,[2],-2.9% (inactive)
same,outcome,[3],inactive
O=c1c(-c2ccc(O)cc2)coc2cc(O)cc(O)c12,activation,[1],-3.37% (inactive)
Cc1cc(NS(=O)(=O)c2ccc(N)cc2)no1,activation,[1],-1.53% (inactive)
CC(=O)O[C@H]1C(=O)[C@@]2(C)[C@H]([C@H](OC(=O)c3ccccc3)[C@]3(O)C[C@H](OC(=O)[C@H](O)[C@@H](NC(=O)c4ccccc4)c4ccccc4)C(C)=C1C3(C)C)[C@]1(OC(C)=O)CO[C@@H]1C[C@@H]2O,activation,[1],3.09% (inactive)
C[C@]1(O)CC[C@H]2[C@@H]3CCC4=CC(=O)CC[C@]4(C)[C@@]3(F)[C@@H](O)C[C@@]21C,Potency,[4],inactive
same,activation,[1],-0.176% (inactive)
same,activation,[2],0.36% (inactive)
same,Potency,[5],10 µM (active)
same,outcome,[6],inactive
same,max response,[7],-0.651%
same,outcome,[8],inactive
same,outcome,[9],inactive
same,outcome,[3],inactive
O=C(c1ccccc1)c1ccccc1,activation,[1],-1.37% (inactive) and -0.544% (inactive)
same,outcome,[6],inactive
O=C(O)c1cc(-c2ccccc2)nc2ccccc12,activation,[1],-1.96% (inactive)
CC(=O)O[C@]1(C(C)=O)CC[C@H]2[C@@H]3C[C@H](C)C4=CC(=O)CC[C@]4(C)[C@H]3CC[C@@]21C,activation,[1],0.881% (inactive)
CC(O)CN(CCN(CC(C)O)CC(C)O)CC(C)O (stereo not drawn),activation,[1],0.352% (inactive)
same,outcome,[6],inactive
O=C(O)c1ccc(S(=O)(=O)N(Cl)Cl)cc1,activation,[1],0.222% (inactive)
CC(=O)N1CCN(c2ccc(OC[C@H]3CO[C@](Cn4ccnc4)(c4ccc(Cl)cc4Cl)O3)cc2)CC1,Potency,[4],44.7 µM (active)
same,activation,[1],-1.01% (inactive)
same,outcome,[6],inactive
CCCCOC(=O)c1ccc(O)cc1,activation,[1],2.27% (inactive)
same,outcome,[6],inactive
Cc1cc(=O)[nH]c(=S)[nH]1,activation,[1],0.173% (inactive)
same,outcome,[6],inactive
O=C(O)CCCCC(=O)O,activation,[1],-1.88% (inactive)
same,outcome,[6],inactive
COC(=O)C(c1ccccc1)C1CCCCN1 (stereo not drawn),outcome,[10],inactive
same,Potency,[4],inactive
same,activation,[1],-2.4% (inactive)
same,activation,[2],2.14% (inactive)
same,Potency,[5],inactive
same,outcome,[9],inactive
same,outcome,[3],inactive
COc1ccc2[nH]cc(CCNC(C)=O)c2c1,activation,[1],0.0339% (inactive) and -2.2% (inactive) and -1.63% (inactive)
same,outcome,[6],inactive
O=C(O)CCCc1ccc(N(CCCl)CCCl)cc1,Potency,[4],inactive
same,activation,[1],-2.97% (inactive) and 0.833% (inactive)
same,outcome,[6],inactive
same,max response,[7],26.1%
same,outcome,[8],inactive
same,outcome,[9],inactive
same,outcome,[3],inactive
[N-]=[N+]=CC(=O)OC[C@H](N)C(=O)O,Potency,[4],inactive
same,outcome,[6],inactive
same,max response,[7],46.8%
same,outcome,[8],inactive
Cc1c(C)c2c(c(C)c1O)CCC(C)(COc1ccc(CC3SC(=O)NC3=O)cc1)O2 (stereo not drawn),activation,[1],9.23% (inactive)
CC(C)=CCC/C(C)=C/CO,activation,[1],0.54% (inactive)
Clc1ccc(C(c2ccc(Cl)cc2)C(Cl)(Cl)Cl)cc1,Potency,[4],inactive
same,activation,[1],4.82% (inactive)
same,activation,[2],4.79% (inactive) and 0.666% (inactive)
same,Potency,[5],inactive
same,outcome,[6],inactive
same,max response,[7],-51.4%
same,outcome,[8],inactive
same,outcome,[3],inactive
CCCc1c(OCCCCc2nn[nH]n2)ccc(C(C)=O)c1O,activation,[1],7.75% (inactive)
CC(C)c1cccc(C(C)C)c1O,outcome,[10],inactive
same,outcome,[6],inactive
same,max response,[7],-11.4%
same,outcome,[8],inactive
same,outcome,[9],inactive
O=P1(N(CCCl)CCCl)NCCCO1 (stereo not drawn),Potency,[4],inactive
same,activation,[1],-1.19% (inactive) and 1.86% (inactive)
same,activation,[2],2.61% (inactive) and 1.05% (inactive)
same,Potency,[5],inactive
same,outcome,[6],inactive
same,max response,[7],34.9% and 30.3%
same,outcome,[8],inactive
same,outcome,[9],inactive
same,outcome,[3],inactive
Nc1nc(N)nc(NC2CC2)n1,Potency,[4],inactive
same,Potency,[5],inactive
same,outcome,[6],inactive
same,max response,[7],47%
same,outcome,[8],inactive
CCOC(=O)c1ccc(O)cc1,activation,[1],0.927% (inactive)
same,outcome,[6],inactive
Cc1ncc(CO)c(CO)c1O,activation,[1],-0.349% (inactive)
same,outcome,[6],inactive
CCOC(=O)CC(SP(=S)(OC)OC)C(=O)OCC (stereo not drawn),outcome,[10],inactive
same,activation,[2],-4.46% (inactive) and 3.12% (inactive) and 14.7% (inactive)
same,Potency,[5],inactive
same,outcome,[6],inactive
same,max response,[7],0.513%
same,outcome,[8],inactive
same,outcome,[9],inactive
Nc1ccccc1C(=O)O,Potency,[4],inactive
same,outcome,[9],inactive
same,outcome,[3],inactive
Cc1cc(=O)n(-c2ccccc2)n1C,activation,[1],1.08% (inactive)
COP(=S)(OC)SCN1C(=O)c2ccccc2C1=O,Potency,[4],inactive
same,activation,[2],10.5% (inactive)
same,Potency,[5],inactive
same,outcome,[6],inactive
same,outcome,[9],inactive
CC(C)(C)CC(C)(C)c1ccc(OCCOCC[N+](C)(C)Cc2ccccc2)cc1,activation,[1],-1.62% (inactive)
CCC(C)(C)c1ccc(O)cc1,Potency,[4],inactive
same,activation,[1],-0.511% (inactive) and -0.445% (inactive)
same,activation,[2],-4.8% (inactive)
same,Potency,[5],inactive
same,outcome,[9],inactive
same,outcome,[3],inactive
